# High-throughput results (PubChem)
# ALR inh: inhibitors of human ALR sulfhydryl oxidase, primary screen, biochemical, H2O2 detection, HRP-luminol luminescence, single point. FAD-linked sulfhydryl oxidase ALR (Homo sapiens), P55789. purified ALR, DTT oxidation. inhibition, % (no concentration beside the values). actives 3.8% (n = 290,000). AID 485317, 2010;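 active = mean replicate inhibition above about 79%, with every replicate also reaching it, limit read from the data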
# Target sequence (P55789 whole entry, looked up): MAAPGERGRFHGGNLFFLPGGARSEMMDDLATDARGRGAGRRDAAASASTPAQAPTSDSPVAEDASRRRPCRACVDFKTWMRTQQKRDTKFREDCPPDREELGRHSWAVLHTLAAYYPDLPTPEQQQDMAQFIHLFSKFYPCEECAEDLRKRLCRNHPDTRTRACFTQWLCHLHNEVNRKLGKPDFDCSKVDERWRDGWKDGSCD
# Rtt109 Vps75: inhibitors of C. albicans Rtt109/Vps75 HAT, primary screen, biochemical, ThioGlo CoA-SH fluorescence, plate reader | Histone acetyltransferase RTT109 (Candida albicans (strain SC5314 / ATCC MYA-2876)), … | purified Rtt109/Vps75, 4 h | inhibition, % at 34.9 µM | actives 0.16% (n = 330,000) | AID 540336, 2011;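 active = inhibition of at least 50% in every replicate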
# Target sequence (Q5AAJ8 whole entry, looked up): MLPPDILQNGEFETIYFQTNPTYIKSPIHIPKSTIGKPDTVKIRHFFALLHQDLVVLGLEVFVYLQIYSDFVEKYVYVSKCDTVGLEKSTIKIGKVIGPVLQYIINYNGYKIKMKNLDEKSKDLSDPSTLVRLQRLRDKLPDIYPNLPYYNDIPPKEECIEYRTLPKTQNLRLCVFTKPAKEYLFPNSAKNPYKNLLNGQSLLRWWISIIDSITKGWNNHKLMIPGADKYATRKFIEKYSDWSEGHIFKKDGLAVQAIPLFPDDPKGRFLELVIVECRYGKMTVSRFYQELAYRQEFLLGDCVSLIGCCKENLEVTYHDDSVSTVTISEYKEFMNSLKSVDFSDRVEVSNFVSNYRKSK
# HDAC3 inh: HDAC3 deacetylase inhibitors, primary screen, biochemical, fluorescence, cell-free homogeneous. inhibition, % at 8.3 µM. AID 2718, 2010. recombinant HDAC3, fluorogenic peptide/trypsin coupled. actives 0.15% (n = 320,000); in the data active = inhibition above about 26%, passing the limit was not always enough
# Rce1 inh: yeast Rce1p protease inhibitors, primary screen, biochemical, fluorescence, cell-free homogeneous | CAAX prenyl protease 2 (Saccharomyces cerevisiae (strain ATCC 204508 / S288c)), Q03530 | yeast membranes, quenched prenylated peptide cleavage fluorescence | calls only | actives 0.27% (n = 290,000) | AID 2563, 2010;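 active = fall in fluorescence gain of 50% or more versus controls, with final raw signal at or below 3038400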;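 also: plate controls were neutral control wells for no effect and wells lacking membranes for full effect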
# GRK2 inh: compounds blocking aptamer binding on GRK2 – biochemical, human GRK2, bead flow cytometry, HTS, primary screen; FAM-aptamer displacement from GRK2; inhibition of aptamer binding, % at 10 µM; actives 0.59% (n = 330,000);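 active = inhibition of aptamer binding above 40%, roughly 3 SD of noise, on plates passing a quality check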;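 also: median bead fluorescence of bound FAM aptamer so fluorescent compounds give negative values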
# Efflux pump mplx: inhibitors of Candida efflux pumps in yeast, primary screen, S. cerevisiae, Nile Red, multiplex; S. cerevisiae Candida pump triplex; inhibition, % at 10 µM; actives 0.44% (n = 330,000);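 active = plate passing quality check with inhibition over a set limit, or well fluorescence over plate mean plus 4 SD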;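 also: Nile Red retained in pooled yeast measured as flow cytometry median fluorescence; 0% = buffer negative control and 100% = Enniatin B positive control; higher means more Nile Red kept so more efflux inhibition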
# Starred values were filed as active, the others as inactive; i = inactive; ? = inconclusive; · = not tested or not shown; + = active, no number. Sampled rows, rich in hits. Any-hit rate of the full collection: about 4.5%.
SMILES,ALR inh,Rtt109 Vps75,HDAC3 inh,Rce1 inh,GRK2 inh,Efflux pump mplx
CCN(CC)c1ccc(NC(=O)CN2CCN(CC(=O)Nc3ccccc3F)CC2)cc1,99*,-3,0,i,2,0
Cc1nc2ccc(NC(=O)c3ccco3)cc2nc1C,99*,13,-14,i,4,0
COC(=O)/C=c1/s/c(=C(\C#N)C(=O)NCc2ccco2)n(-c2ccccc2)c1=O,7,-3,-5,i,4,0
COc1cc(NC(=O)C2CCCN(S(=O)(=O)c3cnc[nH]3)C2)cc(OC)c1 (stereo not drawn),98*,-5,4,i,1,0
COc1ccc(CCNC(=O)CSCc2ccc([N+](=O)[O-])cc2)cc1,-14,-3,0,i,0,0
COc1ccc(NCc2nnc(SCC(=O)Nc3cccc(C)c3)o2)cc1,99*,3,?,i,0,0
Cc1ccc(CNC(=O)C(NS(=O)(=O)c2ccc3nc(C)sc3c2)C(C)C)cc1 (stereo not drawn),93*,-9,10,i,0,0
COc1ccc(NC(=S)NNC(=O)Cn2nc([N+](=O)[O-])cc2C)cc1,81*,1,3,i,0,0
COc1cccc(C2Nc3ccccc3NC3=C2C(=O)CC(C)(C)C3)c1OC (stereo not drawn),99*,0,5,i,0,0
Cc1csc(SCC(=O)Nc2ccc3c(c2)OCCO3)n1,-11,-2,1,i,4,0
CCOc1ccc(CCNC(=O)CS(=O)Cc2nc(-c3ccc(OC)c(OC)c3)oc2C)cc1OCC (stereo not drawn),99*,10,-1,i,2,0
CCOc1ccc(C2NC(=O)C(C#N)=C(S)N2c2ccc(OC)cc2)cc1OC (stereo not drawn),97*,144*,3,i,1,0
CCOc1ccccc1CN1CCNC(=O)C1CC(=O)N(C)C1CCOCC1 (stereo not drawn),-26,9,-17,i,0,0
CC1C(=O)NN=C1C(=O)N/N=C/c1ccco1 (stereo not drawn),70,-4,4,i,0,0
COc1cc(/C=C2\SC(=S)N(NS(=O)(=O)c3ccccc3)C2=O)ccc1O,·,24,·,i,0,0
Cc1cc(N)c2cc(NC(=O)/C=C/c3ccccc3Cl)ccc2n1,-5,90*,-7,+,0,0
Cc1ccc(C)c(C(=O)OCC(=O)Nc2cccc(S(=O)(=O)N3CCCCC3)c2)c1,0,-4,3,·,3,1
Cn1c(SCC(=O)Nc2ccc3[nH]c(=O)[nH]c3c2)nnc1-c1ccc(F)cc1,99*,-4,-6,i,0,1
Cc1ccc(-n2nc3c(=O)n(CCCC(=O)NCc4ccccc4C)nc(C)c3c2C)cc1,-2,-3,-1,i,4,0
CCCc1nnc(NC(=O)c2nc(S(=O)(=O)Cc3cccc(C)c3)ncc2Cl)s1,13,?,9,i,2,0
COCCN(C(=S)Nc1ccc(C)cc1)C(C)c1cccnc1 (stereo not drawn),-1,-4,-5,i,6,0
COc1ccccc1NC(=O)CSc1sc2c(O)cc(=O)[nH]c2c1C#N,95*,-5,7,i,5,0
OCCCNCc1ccc(N(c2ccccc2)c2ccccc2)cc1,99*,18,6,i,0,0
Cc1ccc(S(=O)(=O)/N=C(/Nc2cccc(O)c2)c2ccccc2)cc1,·,4,2,i,0,0
Cc1ccc(C2c3[nH]c4ccccc4c3C[C@H]3C(=O)N(c4ccccc4C(=O)N4CCC[C@@H]4C(=O)O)C(=O)N23)cc1 (stereo partly drawn),98*,13,-4,i,5,0
SMILES,ALR inh,Rtt109 Vps75,HDAC3 inh,Rce1 inh,GRK2 inh,Efflux pump mplx
CC1=C(C(=O)NC2CCCc3c2cnn3-c2ccc(F)cc2F)OCCO1 (stereo not drawn),89*,20,11,i,0,0
Cc1nn(Cc2ccccc2)c2c1C(c1cccnc1)C(C#N)=C(N)O2 (stereo not drawn),95*,7,-6,i,0,0
COc1ccc(NC2CCCN(C(=O)c3ccccc3C(F)(F)F)C2)cc1 (stereo not drawn),99*,-3,-9,i,2,0
COc1ccccc1OS(=O)(=O)c1ccc(NC(C)=O)cc1,·,10,·,i,1,0
O=C(NNc1ccccc1)/C(=C\c1cccnc1)NC(=O)c1ccccc1,98*,2,5,i,3,0
Cc1nc2sccn2c(=O)c1S(=O)(=O)Nc1ccc(N2CCN(C)CC2)cc1,97*,-1,·,i,1,0
O=[N+]([O-])c1cccc(Oc2cnccn2)c1,1,-1,-1,i,1,0
COc1cc(SC)ccc1C(=O)N1CCN(c2ccccc2F)CC1,-6,6,2,i,6,0
CC(=O)Oc1ccc2c(=O)c(Oc3ccccc3)coc2c1OC(C)=O,99*,4,13,i,9,0
O=C(CCn1c(=O)oc2ccccc21)N1CCN(c2ccc(F)cc2)CC1,97*,-4,-3,i,2,0
Cc1oc(-c2ccccc2F)nc1CS(=O)CC(=O)NCc1ccc(Cl)cc1 (stereo not drawn),59,4,11,i,4,0
Cn1cnnc1SCC(=O)c1cc2ccccc2o1,88*,-1,-1,i,0,0
O=C(NC(=S)N1CCN(c2ccccc2)CC1)c1ccccc1,?,3,-7,·,0,0
Cc1ccc(NC(=O)c2cc3c(=O)oc4ccc(C)cc4c3s2)nc1,·,·,-6,i,0,0
COCCNC(=O)C1=C(N)C(C(=O)Nc2ccc(C)c(S(=O)(=O)N3CCCCC3)c2)SC1=Nc1ccc(C)cc1C (stereo not drawn),6,58*,7,i,0,0
COc1ccc(CSc2nc(C)[nH]c2[N+](=O)[O-])cc1[N+](=O)[O-],100*,3,1,i,0,0
CCN(CC)CCn1c(=S)[nH]c2ccc(Br)cc2c1=O,97*,-4,-9,i,1,0
